Measurements from PubChem BioAssay (NCI).
Compounds without any hit were thinned out: in the full panel of roughly 79,000, 15% have a hit. The source made the active and inactive calls. No stated cut-off is given here; in the data, active means growth inhibition above about 70%; inactive means the rest.

Experiments:
[1] = NCI Yeast Anticancer Drug Screen. Data for the rad52 strain (AID 147);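 further: 0% = growth of vehicle-treated control cultures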; conditions: S. cerevisiae rad52 mutant growth inhibition, stronger effect = higher value
Procedure, shortened: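 Growth of repair-deficient yeast cells was compared between compound-treated and vehicle-treated cultures to give percent inhibition.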

[2] = NCI Yeast Anticancer Drug Screen. Data for the wt1 strain (AID 149);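 further: 0% = growth of vehicle-treated wt1 cultures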; conditions: S. cerevisiae wt1 strain (SPY 50644) growth inhibition, stronger effect = higher value
Procedure, shortened: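 The wt1 strain was treated with compounds, and growth was compared with vehicle-treated cultures to give inhibition.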

[3] = NCI Yeast Anticancer Drug Screen. Data for the rad50EPP+ strain (AID 151);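 further: 0% = growth of vehicle-treated control cultures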; conditions: S. cerevisiae rad50 mutant strain, stronger effect = higher value
Procedure, shortened: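 Measured: growth inhibition of rad50EPP+ yeast. Reference: vehicle-treated controls. Screen uses strains with defined genetic alterations in DNA damage repair or cell cycle control.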

[4] = NCI Yeast Anticancer Drug Screen. Data for the mgt1 strain (AID 153); conditions: S. cerevisiae mgt1 mutant growth inhibition, stronger effect = higher value
Procedure, shortened: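 Compounds were applied to mgt1 mutant yeast, and growth was then compared against vehicle-treated control cultures to give percent inhibition.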

[5] = NCI Yeast Anticancer Drug Screen. Data for the rad50 strain (AID 155);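 further: 0% = growth of vehicle-only cultures of the same strain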; conditions: S. cerevisiae rad50 strain growth inhibition, stronger effect = higher value
Procedure, shortened: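 Cells are treated with compound, grown, and their growth is then scored against vehicle-only cultures of the same repair-deficient yeast strain.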

[6] = NCI Yeast Anticancer Drug Screen. Data for the mec2-1 strain (AID 157); conditions: S. cerevisiae mec2-1 strain, stronger effect = higher value
Procedure, shortened: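 Compounds were applied to mec2-1 yeast cells. Their growth was then compared with that of vehicle-treated cultures to give growth inhibition.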

[7] = NCI Yeast Anticancer Drug Screen. Data for the rad14 strain (AID 159);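 further: 0% = growth of vehicle-treated control cultures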; conditions: S. cerevisiae rad14 strain growth inhibition, stronger effect = higher value
Procedure, shortened: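 Readout: yeast growth inhibition, referenced to vehicle-only cultures. Strain bears a defined alteration in DNA damage repair.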

[8] = NCI Yeast Anticancer Drug Screen. Data for the sgs1 mgt1 strain (AID 161);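 further: 0% = growth of cultures given vehicle only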; conditions: S. cerevisiae sgs1 mgt1 strain, stronger effect = higher value
Procedure, shortened: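 Compounds are added to genetically altered yeast, and growth is compared with cultures given vehicle alone to give percent inhibition.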

[9] = NCI Yeast Anticancer Drug Screen. Data for the CLN2oe strain (AID 163);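 further: 0% = growth of vehicle-only control cultures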; conditions: S. cerevisiae CLN2oe strain, stronger effect = higher value
Procedure, shortened: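 Cells of an engineered yeast line with disturbed cell-cycle regulation are treated with compound. Inhibition of growth is then calculated relative to the vehicle-treated reference.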

[10] = NCI Yeast Anticancer Drug Screen. Data for the cln2 rad14 strain (AID 165);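 further: 0% = growth equal to vehicle treated cultures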; conditions: S. cerevisiae cln2 rad14 strain, stronger effect = higher value
Procedure, shortened: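 Strain: cln2 rad14 yeast, altered in cell cycle control and DNA damage repair. Read-out: growth inhibition vs vehicle.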

[11] = NCI Yeast Anticancer Drug Screen. Data for the bub3 strain (AID 167); conditions: S. cerevisiae bub3 mutant strain, stronger effect = higher value
Procedure, shortened: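 Part of a panel of yeast mutants defective in DNA damage repair or cell cycle regulation. Each strain is grown with compound, and inhibition is calculated relative to solvent-treated cultures.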

[12] = NCI Yeast Anticancer Drug Screen. Data for the wt2 strain (AID 169);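 further: 0% = growth of vehicle-treated yeast cultures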; conditions: S. cerevisiae wt2 strain growth inhibition, stronger effect = higher value
Procedure, shortened: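 Growth of compound-treated yeast is measured and expressed as inhibition relative to vehicle-only controls.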

[13] = NCI Yeast Anticancer Drug Screen. Data for the mlh1 strain (AID 171);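 further: 0% = growth of vehicle-treated control cultures of the same strain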; conditions: S. cerevisiae mlh1 strain growth inhibition, stronger effect = higher value
Procedure, shortened: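 Test agents were incubated with yeast bearing a defined DNA damage repair or cell cycle control alteration; values are growth inhibition normalised to vehicle-treated cultures.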

[14] = NCI Yeast Anticancer Drug Screen. Data for the sgs1 strain (AID 173);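 further: 0% = growth of vehicle-only control cultures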; conditions: S. cerevisiae sgs1 mutant, stronger effect = higher value
Procedure, shortened: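 Strain with an altered DNA repair or cell cycle pathway exposed to compound. Growth then measured. Value = inhibition versus vehicle control.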

[15] = NCI Yeast Anticancer Drug Screen. Data for the mlh1 rad18 strain (AID 175); conditions: S. cerevisiae mlh1 rad18 strain growth inhibition, stronger effect = higher value
Procedure, shortened: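 A repair-deficient yeast strain is exposed to test compound, and growth is scored relative to vehicle-treated controls.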

[16] = NCI Yeast Anticancer Drug Screen. Data for the rad18 strain (AID 177); conditions: S. cerevisiae rad18 mutant growth inhibition, stronger effect = higher value
Procedure, shortened: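 DNA-repair-defective yeast; compound treatment; growth inhibition scored against vehicle.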

[17] = at 5.0 µM (retest, dose inferred, filed as 0.5)
[18] = at 50.0 µM (retest, dose inferred, filed as 5.0)

Measured: growth inhibition

O=C1OC(C2=CC(=O)c3ccccc3C2=O)C(Cl)=C1Cl (stereo unspecified)
inactive: [1]; at 1.2 µM 3% | [1]; at 3.7 µM 15% | [1]; at 11.0 µM 46% | [2]; at 1.2 µM 1% | [2]; at 3.7 µM 9% | [2]; at 11.0 µM 9% | [2]; at 33.0 µM 14% | [2]; at 100.0 µM 28% | [3]; at 1.2 µM 3% | [3]; at 3.7 µM 13% | [3]; at 11.0 µM 47% | [4]; at 1.2 µM -1% | [4]; at 3.7 µM 0% | [4]; at 11.0 µM 1% | [4]; at 33.0 µM 12% | [4]; at 100.0 µM 24% | [5]; at 1.2 µM 0% | [5]; at 3.7 µM 1% | [5]; [17] 5% | [5]; at 11.0 µM 11% | [5]; at 33.0 µM 30% | [5]; [18] 44% | [5]; at 100.0 µM 47% | [6]; at 1.2 µM -1% | [6]; at 3.7 µM 6% | [6]; [17] 1% | [6]; at 11.0 µM 14% | [6]; at 33.0 µM 34% | [6]; [18] 47% | [6]; at 100.0 µM 56% | [7]; at 1.2 µM 0% | [7]; at 3.7 µM 4% | [7]; at 11.0 µM 12% | [7]; at 33.0 µM 37% | [7]; at 100.0 µM 69% | [8]; [17] 17% | [9]; at 1.2 µM -2% | [9]; at 3.7 µM -13% | [9]; at 11.0 µM -4% | [9]; at 33.0 µM 12% | [9]; at 100.0 µM 30% | [10]; [17] 0% | [10]; [18] 51% | [11]; at 1.2 µM 3% | [11]; at 3.7 µM -1% | [11]; [17] -1% | [11]; at 11.0 µM -2% | [11]; at 33.0 µM 2% | [11]; [18] 6% | [11]; at 50.0 µM 57.4% | [11]; at 100.0 µM 12% | [12]; at 1.2 µM 1% | [12]; at 3.7 µM 1% | [12]; at 11.0 µM 4% | [12]; at 33.0 µM 13% | [12]; at 100.0 µM 36% | [13]; at 1.2 µM -2% | [13]; at 3.7 µM 3% | [13]; at 11.0 µM 6% | [13]; at 33.0 µM 22% | [13]; at 100.0 µM 13% | [14]; at 1.2 µM 4% | [14]; at 3.7 µM 13% | [14]; at 11.0 µM 48% | [15]; [17] 11% | [16]; at 1.2 µM 31%
active: [1]; at 33.0 µM 89% | [1]; at 100.0 µM 91% | [3]; at 33.0 µM 81% | [3]; at 100.0 µM 82% | [5]; at 50.0 µM 86.3% | [6]; at 50.0 µM 80.9% | [8]; [18] 78% | [8]; at 50.0 µM 95.5% | [10]; at 50.0 µM 95.3% | [14]; at 33.0 µM 79% | [14]; at 100.0 µM 87% | [15]; [18] 77% | [15]; at 50.0 µM 94.8% | [16]; at 3.7 µM 79% | [16]; at 11.0 µM 92% | [16]; at 33.0 µM 95% | [16]; at 100.0 µM 94%

COc1cc([C@@H]2c3cc4c(cc3[C@H](OC3OC5COC(C(C)C)OC5C(O)C3O)C3COC(=O)[C@@H]32)OCO4)cc(OC)c1O (stereo partly specified)
inactive: [1]; at 1.2 µM -10% | [1]; at 3.7 µM -17% | [1]; at 11.0 µM -26% | [1]; at 33.0 µM 35% | [2]; at 1.2 µM -25% | [2]; at 3.7 µM -31% | [2]; at 11.0 µM 12% | [2]; at 33.0 µM -18% | [2]; at 100.0 µM 9% | [3]; at 1.2 µM -15% | [3]; at 3.7 µM -19% | [3]; at 11.0 µM -46% | [3]; at 33.0 µM -41% | [3]; at 100.0 µM -37% | [4]; at 1.2 µM -31% | [4]; at 3.7 µM -8% | [4]; at 11.0 µM -32% | [4]; at 33.0 µM -29% | [4]; at 100.0 µM 22% | [5]; at 1.2 µM -22% | [5]; at 3.7 µM -32% | [5]; [17] 18% | [5]; at 11.0 µM -11% | [5]; at 33.0 µM 42% | [5]; at 50.0 µM 1.85% | [6]; at 1.2 µM 4% | [6]; at 3.7 µM 1% | [6]; [17] 9% | [6]; at 11.0 µM -17% | [6]; at 33.0 µM -5% | [6]; [18] 47% | [6]; at 50.0 µM 22.4% | [6]; at 100.0 µM 34% | [7]; at 1.2 µM -14% | [7]; at 3.7 µM -27% | [7]; at 11.0 µM -11% | [7]; at 33.0 µM -22% | [7]; at 100.0 µM 8% | [8]; [17] -1% | [8]; [18] 32% | [8]; at 50.0 µM 28.6% | [9]; at 1.2 µM -3% | [9]; at 3.7 µM 3% | [9]; at 11.0 µM 3% | [9]; at 33.0 µM -22% | [9]; at 100.0 µM 7% | [10]; [17] 10% | [10]; [18] 9% | [10]; at 50.0 µM 13.6% | [11]; at 1.2 µM -66% | [11]; at 3.7 µM -39% | [11]; [17] 10% | [11]; at 11.0 µM -50% | [11]; at 33.0 µM -63% | [11]; [18] 21% | [11]; at 50.0 µM 8.5% | [11]; at 100.0 µM -2% | [12]; at 1.2 µM -58% | [12]; at 3.7 µM -40% | [12]; at 11.0 µM -45% | [12]; at 33.0 µM -19% | [13]; at 1.2 µM -31% | [13]; at 3.7 µM -8% | [13]; at 11.0 µM -32% | [13]; at 33.0 µM -29% | [13]; at 100.0 µM 22% | [14]; at 1.2 µM -6% | [14]; at 3.7 µM -9% | [14]; at 11.0 µM 1% | [14]; at 33.0 µM -5% | [14]; at 100.0 µM 45% | [15]; [17] 18% | [15]; [18] 44% | [15]; at 50.0 µM -64.6% | [16]; at 1.2 µM 6% | [16]; at 3.7 µM -5% | [16]; at 11.0 µM 2% | [16]; at 33.0 µM -21% | [16]; at 100.0 µM 41%
active: [1]; at 100.0 µM 78% | [5]; [18] 96% | [5]; at 100.0 µM 82% | [12]; at 100.0 µM 83%

Oc1ccc2ccccc2c1CCc1c(O)ccc2ccccc12
active: [1]; at 33.0 µM 94% | [1]; at 100.0 µM 85% | [2]; at 100.0 µM 88% | [3]; at 3.7 µM 70% | [3]; at 11.0 µM 85% | [3]; at 33.0 µM 86% | [3]; at 100.0 µM 83% | [4]; at 33.0 µM 95% | [4]; at 100.0 µM 87% | [5]; at 33.0 µM 93% | [5]; [18] 94% | [5]; at 50.0 µM 95.1% | [5]; at 100.0 µM 86%
inactive: [1]; at 1.2 µM 3% | [1]; at 3.7 µM 14% | [1]; at 11.0 µM 54% | [2]; at 1.2 µM 5% | [2]; at 3.7 µM 17% | [2]; at 11.0 µM 19% | [2]; at 33.0 µM 52% | [3]; at 1.2 µM 28% | [4]; at 1.2 µM 2% | [4]; at 3.7 µM 6% | [4]; at 11.0 µM 60% | [5]; at 1.2 µM 5% | [5]; at 3.7 µM 13% | [5]; [17] 15% | [5]; at 11.0 µM 68% | [6]; at 1.2 µM 7% | [6]; at 3.7 µM 15%
